Test results reported in PubChem BioAssay AID1861 (The Scripps Research Institute Molecular Screening Center, 2009).
Hit rate of the full screen: of about 290,000 compounds, about 3,100 (1.1%) were called active. Rule as the data show it: active = inhibition above about 16% (passing the limit was not always enough); inactive = the rest. Only a selection was taken, and actives are over-represented in it overall.

The compounds below were run against Neuropeptides B/W receptor type 1 (Homo sapiens) (UniProt P48145) (assay: blockers of human neuropeptide B/W receptor 1 – cell-based, fluorescence, single concentration, primary screen (AID 1861;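 also: cells stimulated with the agonist NPW; 0% = agonist with vehicle and 100% = vehicle without agonist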)). Conditions: GPR7-expressing cells, fluorescence antagonist assay; at 4.4 µM; active compounds read high.
Sequence of Neuropeptides B/W receptor type 1 (Homo sapiens) (P48145 whole entry, looked up): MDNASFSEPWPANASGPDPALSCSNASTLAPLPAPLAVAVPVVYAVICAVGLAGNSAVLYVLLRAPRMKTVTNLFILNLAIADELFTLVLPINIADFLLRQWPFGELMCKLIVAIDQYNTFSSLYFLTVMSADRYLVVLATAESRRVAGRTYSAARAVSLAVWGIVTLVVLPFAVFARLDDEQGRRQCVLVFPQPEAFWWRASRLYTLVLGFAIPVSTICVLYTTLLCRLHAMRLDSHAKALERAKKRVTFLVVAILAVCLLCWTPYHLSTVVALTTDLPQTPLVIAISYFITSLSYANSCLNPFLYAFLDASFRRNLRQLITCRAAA

inhibition, inactive:
Cc1ccc(N(CC(=O)Nc2cccc(N(C)S(C)(=O)=O)c2)S(C)(=O)=O)cc1 -0.43%, O=C(NCCS(=O)(=O)c1ccc(Br)cc1)c1ccccc1Cl 1.64%, CCOC(=O)N1CCC(N2Cc3cccc(C(=O)Nc4c(C)cccc4CC)c3C2=O)CC1 8.95%, COc1ccc(OCC(O)CNCCNc2nccc(C(F)(F)F)n2)cc1 (stereo unspecified) -3.59%, COc1ccc(C2C=C(c3ccc(Br)cc3)Nc3nc(NS(C)(=O)=O)nn32)cc1 (stereo unspecified) 15%, CNC(=O)c1sc(Nc2ccc(OCc3ccccc3)cc2)nc1C 1.33%, CCOC(=O)C1CN(S(=O)(=O)c2ccc(F)cc2)C1 -9.92%, Cc1ccc(C(=O)NCCN2CCOCC2)cc1C 3.82%, Cc1ccccc1CN1CCNC(=O)C1CC(=O)NCCC1=CCCCC1 (stereo unspecified) -1.59%, C[C@H](NC(=O)C1CC(=O)N(c2ccc3c(c2)OCO3)C1)C(=O)NCc1ccco1 (stereo partly specified) 1.22%, CSc1nc2ccc(NC(=O)c3c(F)cccc3F)cc2s1 -5.74%, COc1cccc(-c2cc(C(=O)N3CCN(c4ccccc4OC)CC3)no2)c1 -15.8%, CC(=O)Nc1ccc(S(=O)(=O)NC2Cc3ccccc3C2)cc1 17.6%, Fc1ccccc1Cn1cnc(NC(=S)NCCc2ccccc2)n1 10.1%, Cc1ccc2nc(Nc3ccccc3)cc(C)c2c1 -2.1%, Cc1cc(C(=O)COC(=O)c2cccs2)c(C)n1-c1c(C)n(C)n(-c2ccccc2)c1=O -14.8%, COc1ccccc1C(c1nnnn1C(C)(C)C)N1CCN(Cc2ccccc2)CC1 (stereo unspecified) 10.7%, O=C(O)c1ccc(NC(=O)c2ccc(COc3ccc(Cl)cc3)o2)cc1 15.6%, CCOc1ccc(NC(=O)CC2NCCNC2=O)cc1 (stereo unspecified) -18.5%, CC(=O)Nc1ccc(OCC(O)CN2CCN(c3ccccc3Cl)CC2)cc1 (stereo unspecified) 13%, O=C(Nc1ccccc1C(=O)O)c1ccc(N2C(=O)C3CC=CCC3C2=O)cc1 (stereo unspecified) -9.35%, O=C(Nc1cccc(Cl)c1N1CCOCC1)c1cccnc1 -1.34%, O=C(CC1SC(=Nc2ccccc2)N(Cc2ccccn2)C1=O)Nc1cccc(Cl)c1 (stereo unspecified) -4.47%, COc1cc(NS(=O)(=O)c2ccc(NC(C)=O)cc2)cc(OC)c1 -5.8%, COc1cc(C(C(=O)NC2CCCC2)N(Cc2ccccc2)C(=O)c2snc(C(N)=O)c2N)ccc1O (stereo unspecified) -10.6%, C/C(=N\NC(=O)c1cc2c(s1)CCC(C)C2)c1cccnc1 (stereo unspecified) -6.07%, Cc1nc(C)c(C(=O)Nc2cccc(C)c2C)o1 1.66%, O=S(=O)(Nc1ccccn1)c1ccc(Oc2ccccc2)cc1 -3.88%, CCN(CC)CCn1cnc2c1c(=O)[nH]c(=O)n2Cc1ccccc1 -8.02%, Cc1ccc(NC(=S)N(Cc2ccco2)C(C)c2cccs2)cc1 (stereo unspecified) -21.7%, Cc1cc(C)cc(N(CC(=O)NCCSCc2ccco2)S(C)(=O)=O)c1 -3.97%, C=CCn1c(CNC(=O)c2ccco2)nnc1SCC(=O)c1ccc(OC)cc1 -0.25%, Cc1ccc(NC(=S)NCCc2ccc(Cl)cc2)c(C)c1 -19.2%, COc1ccc(N(CC(=O)Nc2cc(OC)ccc2OC)S(=O)(=O)c2c(C)noc2C)cc1 -4.71%, CC(=O)Oc1ccc2c(=O)oc(-c3ccc([N+](=O)[O-])cc3)nc2c1 -20.8%, O=C(NCc1ccc2c(c1)OCO2)c1cc(F)c(F)cc1Cl -4.33%, CC(NS(=O)(=O)c1ccc(Br)cc1)C(=O)NCC1CCCO1 (stereo unspecified) -6%, CCCCN(CC)C(=O)c1ccc2c(c1)OCO2 11.2%, Cc1cc(C)c(C(=O)CSc2nc(C)cc(=O)[nH]2)c(C)c1 5.17%, Cc1ccc(F)cc1NC(=O)c1ccc2c(c1)OCO2 -15.9%, COc1ccc(C2CC(=O)NC(=O)C2)cc1 23%, CN(Cc1c(F)cccc1Cl)S(=O)(=O)c1cccs1 -1.36%, COc1cccc(NC(=O)CN2CCN(c3nc(-c4cccc(OC)c4)cs3)CC2)c1 -9.85%, COc1ccc(/C=C(\C#N)c2c[nH]c3ccccc23)cc1 17.2%, Cc1ccc(C(=O)NC(=S)Nc2ccccc2C)cc1 -4.66%, O=C(NCc1ccc2c(c1)OCO2)C(=O)NCC1OCCN1S(=O)(=O)c1ccc(F)cc1 (stereo unspecified) -11.7%, CCCCCCCCCCOC(=O)Cn1c(COc2ccc(C)cc2)[n+](C)c2ccccc21 19.5%, CC(=O)NCCC(=O)Nc1nc(-c2ccc3c(c2)OCCO3)cs1 21.3%, COc1ccc(N(CC(=O)NCc2ccc(F)cc2)C(=O)CCC(=O)Nc2nccs2)cc1 1.89%, O=C(NCCc1ccccc1)C1CC1 -22.6%, O=C(Cn1nc(CNc2ccc(Cl)cc2)[n+]2c1CCCCC2)c1ccc(Cl)cc1 -3.46%, COc1cc(OC)cc(C(=O)Nc2ccc(S(=O)(=O)Nc3cc(C)on3)cc2)c1 -3.8%, CCc1ccc(C(=O)OCC(=O)Nc2cccc(S(=O)(=O)NC3=NCCCCC3)c2)cc1 11.6%, CSCc1ccc(C(=O)Nc2cc(C)cc(C)c2)cc1 3.49%, CCCCN(CCCC)CC(O)Cn1c2ccccc2c(=O)c2ccccc21 (stereo unspecified) 4.5%, Cc1cc2nc(SCCN3CCOCC3)[nH]c2cc1C 3.59%, CCCc1ccc(OCC(O)CN2CCN(C(=O)OCC)CC2)cc1 (stereo unspecified) -0.9%, CN(C)CCOCCOc1ccc(Cl)c2ccccc12 14.1%

inhibition, active:
O=C(Cc1ccc(Cl)cc1)NC(=S)Nc1ccccc1O 80.2%, Cc1ccc(O)c(NC(=S)NC(=O)COc2ccc(Br)cc2)c1 89.1%, O=C(NCCCN1CCN(c2ccc(F)cc2)CC1)Nc1ccc([N+](=O)[O-])cc1 25.5%, COc1cc(NC(=O)c2ccccc2NS(=O)(=O)c2ccc(Cl)s2)cc(OC)c1 26.7%, Cc1cc(OCc2ccc(C(=O)Nc3ccc(C(=O)O)cc3)o2)ccc1Cl 38%, O=C(CSCc1ccc([N+](=O)[O-])cc1)NCCSCc1ccccc1 44.7%, CN(C)S(=O)(=O)N1CCC(Oc2cccc(C(=O)NCCCC3CCCC3)c2)CC1 34.4%, O=C1c2ccccc2C(Nc2ccc3c(c2)OCCO3)N1Cc1ccco1 (stereo unspecified) 17.6%, COc1ccc(NS(=O)(=O)c2ccc(NC(=O)c3ccc(N(C)S(C)(=O)=O)cc3)cc2)cc1 22.9%, Cc1ccccc1CN1C[C@@H]2C[C@@H](c3cn(C)nc3-c3ccccc3)N3CCC[C@@]23C1=O 25.5%, O=C(Nc1ccccc1F)c1ccc2c(c1)OCO2 30.2%, CCCCCCCCn1c2c(c(=N)c3c1CCC3)CCCC2 57.5%, CCC(C)c1ccccc1NC(=O)CN(C)CC(=O)Nc1ccccc1SC (stereo unspecified) 31.4%
